# In PubChem BioAssay (Tox21):
# Values without a mark were called inactive. Active and inactive are the calls of the source. Calls come from the whole dose curve; as a rule, active = well fitted curve in the direction sought with a large enough effect in the repeat runs; inconclusive = weak or mixed curves; inactive = flat fitted curve, though single readings scatter.
# Experiment: qHTS assay to test for compound auto fluorescence at 590 nm (red) in HEK293 cells (AID 720679)
# Conditions: red autofluorescence 540/590 nm; series mostly up to 91.3 µM
# Text: National Center for Advancing Translational Sciences [NCATS]
# NIH Chemical Genomics Center [NCGC]
# U.S. Environmental Protection Agency [EPA]
# National Institutes of Environmental Health Sciences [NIEHS]
# National Toxicology Program [NTP]
# U.S. Food and Drug Administration [FDA]
# Compound auto fluorescence often interferes with screening of the compound library against various biological targets and signaling pathways. Some of these compounds may have fluorophoric properties. Such properties may interfere with the assay outputs resulting in false positives and/or negatives. To decrease such complications and ensure the compound activities are relevant in terms of biological response, the Tox21 10K compound library was screened for auto fluorescence.
# From the fluorophores used as reporter signals in our screening assays, the auto fluorescence equivalencies of compounds against three fluorophores have been evaluated: Triamterene, Fluorescein and Rose Bengal sodium for blue, green and red fluorescence, respectively. The fluorescence intensities were measured using Excitation/Emission wavelengths at 405/460nm, 485/535nm and 540/590nm for blue, green and red labels, respectively. This assay includes the red fluorescence data.
# Tox21 Assay Protocol Summary:
# 2,000 HEK293 cells in 5 uL of culture medium containing 10% dialyzed FBS per well were dispensed into black wall/clear bottom 1536-well plates using a Multidrop Combi Dispenser (Thermo Scientific). The assay plates were incubated for 4-5 hr at 37C to allow cell attachment to the well bottom, followed by the transfer of 23 nL compound or DMSO vehicle by a pintool work station (Kalypsys, San Diego, CA). After the assay plates were incubated overnight at 37C and 5% CO2, fluorescence intensities in the assay plates were measured by an Envision (PerkinElmer, Shelton, CT) plate reader using three labels for measuring blue, green and red fluorescence at […] 460, 535 and 590nm respectively.
# % is set by controls: 0 for no effect and ±100 for the full control effect.
SMILES,outcome,"fluorescence, % of fluorescent control"
CCn1cc[n+](C)c1 (tested in a mixture with another compound),inactive,–
O=c1c2ccccc2c(=O)c2c1cc(Cl)c1[nH]c3c([nH]c12)c(Cl)cc1c(=O)c2ccccc2c(=O)c13,inactive,–
COP(=O)(OC)O/C(=C\Cl)c1cc(Cl)c(Cl)cc1Cl,inactive,–
C=CCBr,inactive,–
CC(Cc1ccc(OCC(=O)O)cc1)NCC(O)c1csc(C(F)(F)F)n1 (stereo not given),inactive,–
Clc1ccc(C(c2ccc(Cl)cc2)C(Cl)Cl)cc1,inactive,–
CCOP(=S)(OCC)Oc1cc(C)nc(N(CC)CC)n1,inactive,–
Cc1cc2c3c(c1)C(c1ccccc1)=N[C@@H](NC(=O)c1ccncc1)C(=O)N3CC2,inactive,–
O=[N+]([O-])C(Br)Br,inactive,–
CCCCC(CC)COC(=O)c1ccccc1C(=O)OCC(CC)CCCC (stereo not given),inactive,–
CC(Cc1ccc(O)cc1)NCC(O)c1cc(O)cc(O)c1 (stereo not given),inactive,–
O=[N+]([O-])c1ccccc1-c1ccccc1,inactive,–
CN1C(=O)[C@@H](NC(=O)c2cc3ccccc3[nH]2)N=C(c2ccccc2)c2ccccc21,inactive,–
CCOP(=S)(NC(C)C)Oc1ccccc1C(=O)OC(C)C (stereo not given),inactive,–
COc1ccc(Cc2nccc3cc(OC)c(OC)cc23)cc1OC,–,-0.0717% [at 18.6 µM]
C=CC(=C)C,inactive,–
Oc1ccc(Cl)c(Cl)c1,inactive,–
N#Cc1ccc(N(CC(N)=O)CC(F)(F)F)cc1C(F)(F)F,inactive,–
CNC(=O)O/N=C(\C)C(C)S(C)(=O)=O (stereo not given),inactive,–
O=Cc1ccccc1,inactive,–

SMILES,outcome,"fluorescence, % of fluorescent control"
CCCCn1cc[n+](C)c1.[Cl][Fe-]([Cl])([Cl])[Cl],inactive,–
COCCC#N,inactive,–
CCCCCCCc1ccc(O)cc1,inactive,–
COC(=O)c1cc(Oc2ccc(Cl)cc2Cl)ccc1[N+](=O)[O-],inactive,–
CN(C)C(=S)SSC(=S)N(C)C,inactive,–
Cc1cc(C2CC2)nc(Nc2ccccc2)n1,inactive,–
COP(=S)(OC)Oc1nc(Cl)c(Cl)cc1Cl,inactive,–
C#CCO,inactive,–
COc1c2c(cc3c1OCO3)CCN(C)C2,–,-0.0835% [at 18.6 µM]
C[N+]1(C)[C@@H]2CC[C@H]1CC(OC(=O)C(CO)c1ccccc1)C2 (stereo not given in full),inactive,–
CCC(C)Br (stereo not given),inactive,–
CCCCC(CC)COC(=O)OOC(C)(C)C (stereo not given),inactive,–
O=C(NC(=O)c1ccccc1Cl)Nc1ccc(OC(F)(F)F)cc1,inactive,–
[Cl][Hg][c]1ccccc1,inactive,–
CCO/N=C(\CC)C1=C(O)CC(c2c(C)cc(C)cc2C)CC1=O (stereo not given),inactive,–
NC(=O)C(Cl)Cl,inactive,–
ClSC(Cl)(Cl)Cl,inactive,–
FC(F)C(F)(F)OCC(Cn1cncn1)c1ccc(Cl)cc1Cl (stereo not given),inactive,–
CC(C)N(C(=O)SC/C(Cl)=C/Cl)C(C)C,inactive,–
O=c1[nH]c(Cl)c(Cl)cc1Cl,inactive,–
